# This is a sample that favours compounds with a hit; in the whole collection about 1.8% have one here.
# GSTO1 counter: GSTO1 inhibition, counter-screen for RBBP9 inhibitors | P78417 | actives 1.1% (n = 300,000) | inhibition, % at 5.96 µM | recombinant GSTO1, activity-based probe fluorescence polarization;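 active means inhibition above the campaign mean inhibition plus 3 SD, cut at about 35% in these data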;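 further: 0% = GSTO1-1 with DMSO and 100% = wells lacking GSTO1-1 enzyme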
# Fam108B inh: counter-screen for RBBP9 inhibitors: inhibitors of mouse Fam108B | recombinant Fam108B, FP-Rh probe fluorescence polarization | inhibition, % at 9.51 µM | actives 0.33% (n = 300,000) | AID 1947;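 active means inhibition above the screen mean inhibition plus 3 SD, computed separately per campaign, cut at about 18% in these data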;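 further: inhibitors lower polarization as less probe binds the enzyme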
# LYPLA2 counter: blocks human lysophospholipase 2, a PME1 counter-screen | actives 0.38% (n = 320,000) | inhibition, % at 5.9 µM | recombinant LYPLA2, FP-Rh probe fluorescence polarization | O95372;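 active means inhibition above the screen-wide mean plus 3 SD, limit set per campaign, cut at about 26% in these data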;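 further: 0% = LYPLA2 with DMSO and 100% = wells lacking LYPLA2 enzyme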
# PME-1 primary: blocks human protein phosphatase methylesterase 1; Q9Y570; recombinant PME-1, FP-Rh probe fluorescence polarization; inhibition, % at 5.9 µM; actives 0.53% (n = 320,000); AID 2130;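 active means inhibition above the campaign mean of all compounds plus 3 SD, cut at about 26% in these data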;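 further: competitive labeling of PME-1 active site by serine hydrolase directed probe; 0% = PME-1 with DMSO and 100% = wells lacking PME-1 enzyme; inhibitors block probe labeling so polarization falls and inhibition rises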
# Target sequence (Q9Y570 whole entry, looked up): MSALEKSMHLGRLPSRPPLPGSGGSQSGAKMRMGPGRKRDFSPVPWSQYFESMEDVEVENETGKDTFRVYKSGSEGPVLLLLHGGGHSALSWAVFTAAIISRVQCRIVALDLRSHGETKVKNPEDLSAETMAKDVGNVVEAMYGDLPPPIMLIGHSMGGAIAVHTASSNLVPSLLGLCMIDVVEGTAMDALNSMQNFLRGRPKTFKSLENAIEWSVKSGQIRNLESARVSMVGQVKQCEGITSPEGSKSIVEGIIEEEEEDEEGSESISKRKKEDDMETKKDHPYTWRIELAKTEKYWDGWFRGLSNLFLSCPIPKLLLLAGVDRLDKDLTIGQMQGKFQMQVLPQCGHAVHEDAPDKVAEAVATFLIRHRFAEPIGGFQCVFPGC
# PAD4 FP inh: PAD4 (human) enzyme inhibition; Q9UM07; recombinant PAD4, RCA probe fluorescence polarization; inhibition, % at 6.36 µM; actives 0.41% (n = 330,000); AID 485272;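 active means percent inhibition above a cutoff equal to the mean of all tested compounds plus 3 SD, cut at about 15% in these data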;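 further: 0% = PAD4 with RCA probe and DMSO and 100% = probe without PAD4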
# LYPLA1 inh: blocks human lysophospholipase 1, a PME1 counter-screen. O75608. recombinant LYPLA1, FP-Rh probe fluorescence polarization. inhibition, % at 5.9 µM. actives 0.16% (n = 320,000);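 active means inhibition above the mean of all tested compounds plus 3 SD, set per campaign, cut at about 14% in these data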;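 further: inhibitors block serine hydrolase probe labeling of LYPLA1 so polarization falls; 0% = enzyme with DMSO and 100% = wells lacking LYPLA1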
# The depositor's hits bear a star; x = no result shown.
SMILES,GSTO1 counter,Fam108B inh,LYPLA2 counter,PME-1 primary,PAD4 FP inh,LYPLA1 inh
Cc1cc(/C=C(\C#N)C(=O)NCc2cccs2)c(C)n1-c1ccccc1F,-5,-4,-8,-3,-1,-1
CN(C)S(=O)(=O)c1cccc(NC(=S)NC(=O)C2CCCCC2)c1,-2,-2,5,0,-3,-1
CC(C)(C)c1ccc(NC(=O)COC(=O)c2ccc([N+](=O)[O-])s2)cc1,40*,12,16,33*,-14,0
CCCCn1c(NC(C)=O)c(C#N)c2nc3ccccc3nc21,27,2,-2,0,-19,-2
C#CCSc1nnc(-c2sc(-c3ccccc3)nc2C)n1C,74*,0,-4,-4,-5,0
Cc1ccc(NS(=O)(=O)c2cccc(C(=O)N/N=C/c3ccc4c(c3)OCCO4)c2)c(C)c1,-18,-45,-80,-55,0,-42
C/C(=N\S(=O)(=O)c1ccc(C)cc1)NC(=S)Nc1ccccc1,20,1,5,-5,-3,1
CN(/C(=N\S(=O)(=O)c1ccccc1)c1ccccc1)c1ccc(O)cc1,3,3,-2,7,-2,2
COc1ccc(NC(=O)CN2CCN(CC(=O)Nc3ccc(OC)cc3)CC2)cc1,7,3,0,4,-4,-3
O=S(=O)(Nc1nc(-c2sccc2Cl)cs1)c1cc(Cl)ccc1Cl,40*,29*,-5,13,-9,-2
O=C(Nc1cccc2ccccc12)c1ccc([N+](=O)[O-])s1,32,-2,13,6,3,0
COc1cccc(-c2nc(NCc3ccccc3)c3ccccc3n2)c1O,16,2,2,-2,-8,-5
COc1cc(/C=N/NC(=O)c2cc(C34CC5CC(CC(C5)C3)C4)[nH]n2)ccc1O,4,21*,-13,15,0,-11
Cc1cc(C)c2c(CN3CCCCC3)cc(=O)oc2c1,-2,2,1,0,-4,-5
CSc1ccc(-c2sc(Nc3cccc4ccccc34)n[n+]2-c2ccccc2)cc1,37*,2,-11,3,-9,-5
O=C(O)c1ccc(N/N=C/c2ccc(-c3ccc(Br)cc3)o2)cc1,18,13,7,33*,-2,3
N#Cc1nc(COc2ccccc2F)oc1NCCCn1ccnc1,36*,2,12,-2,0,2
O=[N+]([O-])CC(=Nc1ccc(Cl)cc1)N/N=C\c1oc(O)c2ccccc12,21,8,5,52*,-9,2
COc1cc(/C=N/NC(=O)Cc2ccccc2)cc([N+](=O)[O-])c1O,13,0,0,5,1,-2
O=C(Nc1ccc2[nH]c3c(c2c1)CCCC3)c1ccco1,35*,4,-4,3,-2,-10
C=CCNC1=C(Cl)C(=O)c2ccccc2C1=O,68*,-1,3,-3,-1,2
CCN=c1scc(C)n1/N=C/c1ccc(O)c(O)c1O,69*,5,-9,-4,3,-4
CC(=O)c1ccc(-n2ccc(=O)cc2)cc1,7,1,1,2,2,2
CC(C)C[C@H](NC(=O)N1CCCCCC1)C(=O)O,6,6,-1,-2,-2,-4
COc1ccccc1-c1nnc(C2CCN(S(=O)(=O)c3cccc([N+](=O)[O-])c3)CC2)o1,-1,1,20,0,-9,2
SMILES,GSTO1 counter,Fam108B inh,LYPLA2 counter,PME-1 primary,PAD4 FP inh,LYPLA1 inh
O=C(O)c1cc(Nc2cc(Cl)c3nonc3c2[N+](=O)[O-])ccc1O,36*,0,20,-1,6,-2
COc1ccc(S(=O)(=O)N2CCN(C(=O)Nc3ccccc3OC)CC2)cc1,-3,0,-4,1,-10,-5
Cc1ccc(C)c(NC(=O)Cc2nc(CCl)cs2)c1,95*,4,-1,-3,0,2
CCc1ccc(OC)c(S(=O)(=O)Nc2ccc(Cc3ccncc3)cc2)c1,4,2,4,27*,-2,1
c1ccc(CSc2nc3ccccc3[nH]2)cc1,6,-7,-7,-15,-7,-1
CCOC(=O)C1CCN(c2nc3ccccc3nc2C(C#N)C(=O)OC(C)COC)CC1 (configuration not stated),0,5,-2,-5,2,-1
COc1ccc(C(=O)C2CCCN(S(=O)(=O)c3ccc(C(C)=O)cc3)C2)c(C)c1 (configuration not stated),7,-1,8,17,3,-1
Cn1cnnc1SCc1ccc(C(=O)N=Nc2c(O)n(Cc3ccc(Cl)cc3)c3ccccc23)cc1,-3,-1,26*,4,-7,4
Nc1cc(N)cc(-c2nc3ccccc3[nH]2)c1,-7,17,-9,32*,-9,-9
Cc1ccc2c3c(cccc13)-c1ccccc1C2=O,-4,-6,-6,-3,0,7
Cc1cc(C(=O)C(C)Cl)c(C)n1Cc1ccco1 (configuration not stated),81*,0,5,2,-7,-1
CCN(CC)CCCN1C=C2C(=O)C(C)(OC(=O)C3CCCC3)C(=O)C(c3ccccc3)=C2C=C1CCCC(=O)OC (configuration not stated),6,6,-2,-4,0,-5
O=C1CN(C(=O)c2cc3ccccc3oc2=O)C(c2ccccc2)c2cc(F)ccc2N1 (configuration not stated),2,1,11,34*,0,-1
N#CC1=C(N)C(C#N)(C#N)C(c2cccnc2)C2CC(c3ccccc3)CC=C12 (configuration not stated),4,2,6,54*,-4,-3
O=C(Nc1ccccc1)c1ccc(Nc2c([N+](=O)[O-])cc([N+](=O)[O-])c3ccccc23)cc1,-2,8,-5,13,2,-3
COc1ccc(C(=O)c2oc3ccc(OC)cc3c2N)cc1,-4,9,4,33*,-4,4
Cc1ccc(N2C(=O)c3ccc(C(=O)N4CCN(c5ccc(C)c(C)c5)CC4)cc3C2=O)cc1,6,-1,5,4,-2,3
Cc1cc(-c2ccc(N=Nc3c(S(=O)(=O)O)cc4cc(S(=O)(=O)O)cc(N)c4c3O)c(C)c2)ccc1N=Nc1c(S(=O)(=O)O)cc2cc(S(=O)(=O)O)cc(N)c2c1O,-76,36*,-19,3,-45,-22
Cc1ccsc1C(=O)Nc1ccc(S(=O)(=O)N2CCOCC2)cc1,x,x,5,1,1,0
CC(=O)Nc1ccc(S(=O)(=O)NC2=C(N3CCN(c4ccc(F)cc4)CC3)C(=O)c3ccccc3C2=O)cc1,57*,12,8,16,-4,1
O=C1c2c(O)cc(O)cc2O[C@H](c2ccc(O)c(O)c2)[C@H]1O,30,2,36*,-2,-6,-2

# Source: PubChem (The Scripps Research Institute Molecular Screening Center)
